# Measured values from PubChem BioAssay (NCI).
# This is part of a sample that, as a whole, favours compounds with a hit. Of some 83,000 tested, about 20% had one in any assay.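 Percent growth is the endpoint: 0 to 100 indicates growth inhibition (40 means 60% inhibition), 0 means no net growth, and negative values indicate cell death.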 Unmarked numbers belong to inactive results. Activity calls are given as the source filed them. The calls were made as follows: active = growth percent below 10; inactive = the rest.
# How the values were obtained:
# Assay in all cases: NCI-60 one-dose screen, 48 h (100 = growth as untreated, 0 = no growth, -100 = all killed)
# Details in all cases: 10 µM unless noted
# [1] = system: NCI-H23 lung
# [2] = system: NCI-H226 lung
# [3] = system: NCI-H322M lung
# [4] = system: HOP-62 NSCLC
# [5] = system: NCI-H460 lung
# [6] = system: HOP-92 NSCLC
# [7] = system: NCI-H522 lung
# [8] = system: A549/ATCC NSCLC
# [9] = system: 786-0 renal
# [10] = system: COLO 205 colon
# [11] = system: DU-145 prostate
# [12] = system: K-562 leukemia
# [13] = system: MALME-3M melanoma
# [14] = system: MDA-MB-231 breast
# [15] = system: SF-268 CNS
# [16] = system: SF-295 CNS
# [17] = system: SF-539 CNS
# [18] = system: UACC-257 melanoma
# [19] = system: M14 melanoma
SMILES,growth [1],growth [2],growth [3],growth [4],growth [5],growth [6],growth [7],growth [8],growth [9],growth [10],growth [11],growth [12],growth [13],growth [14],growth [15],growth [16],growth [17],growth [18],growth [19]
Cc1cccc(Oc2ccc(Nc3ncnc4ccc(NC(=O)CNCCO)cc34)cc2Cl)c1,85.1%,96.7%,18.9%,78.2%,39.2%,30.4%,31.6%,52.8%,55.7%,56.2%,44.3%,13.5%,70.5%,74.3%,61.7%,79.9%,64.6%,93.4%,74.3%
Cn1c(COC(=O)N2CCCCC2)nc2c(N3CCOCC3)nc(-c3ccccc3)nc21,-75.9% (active),-60.8% (active),37.4%,-31.3% (active),-55.9% (active),-64.7% (active),-53.2% (active),-39.7% (active),-75.1% (active),-60.2% (active),-87% (active),3.43% (active),-85.2% (active),-71.6% (active),-78.5% (active),21.6%,-91.9% (active),-76.3% (active),-59.8% (active)
C(=N\Nc1ncc(-c2cc3cc4c(cc3o2)OCO4)s1)/c1c[nH]c2ccccc12,-25.8% (active),-56.3% (active),26.7%,-18.4% (active),-27.2% (active),-0.218% (active),-42.2% (active),-38.6% (active),-40% (active),-28.8% (active),-41.3% (active),4.08% (active),-45.6% (active),-27% (active),-34.6% (active),-41.1% (active),-80% (active),3.52% (active),16.6%
COc1ccc(C(=O)c2cc3c(N)c(C(=O)Nc4ccc(Br)cc4)sc3nc2C)cc1,82.7%,38.5%,78.9%,21.2%,50%,66.1%,39.6%,79.5%,58.2%,85.9%,79.5%,71.5%,54.3%,66%,50.2%,86.6%,66.2%,79.8%,74.1%
COc1ccc(C(=O)/C=C/c2cn(Cc3ccc(Cl)cc3)c3ccccc23)cc1,87.5%,55.1%,79.5%,58.9%,11.8%,77.3%,26.5%,57.2%,26.9%,62.9%,87.4%,15.5%,59.9%,64.5%,72.4%,60.2%,55.8%,81.8%,-60.1% (active)
CC(C)(C)CC(C)(C)Nc1c(-c2ccc(C(F)(F)F)cc2)nc2cnccn12,82.4%,92.5%,103%,92.7%,89.5%,82.6%,67.4%,83.1%,-12.3% (active),96%,93%,65.6%,103%,86%,88.8%,86.3%,86%,98.7%,-54.1% (active)
O=C(Nc1ccc2ncnc(Nc3ccc(Oc4cccc(F)c4)c(Cl)c3)c2c1)c1ccc(CNCCO)cc1,73.7%,91.6%,39.9%,54.7%,-61.4% (active),62.5%,26.9%,48.6%,-4.01% (active),-54.5% (active),7.74% (active),-8.41% (active),2.04% (active),-67.2% (active),56%,19.6%,33.9%,99.1%,-45.9% (active)
COc1ccc(NC(=O)c2sc3nc(C)c(C(=O)c4ccc(OC)cc4)cc3c2N)cc1,73.9%,87.9%,40.3%,43%,9.29% (active),67.3%,40.7%,24.6%,59.9%,42.9%,65.4%,23.3%,37.9%,60.2%,61.8%,44.3%,51%,55.8%,32.8%
CCNC(=O)c1[nH]cc(-c2ccc(OC)cc2)c1-c1cc(OC)cc(OC)c1,91.9%,88.7%,97.7%,97.5%,99%,72.9%,62.6%,91.3%,95.6%,105%,108%,45.1%,93%,82.1%,96.7%,96.7%,99.2%,103%,95.8%
O=C(N/N=C/c1ccc(O)c(O)c1)c1sc2ccccc2c1Cl,97%,68.8%,98.5%,81.7%,46%,49.7%,95%,96.3%,65.2%,53.5%,108%,95.9%,96.8%,101%,77.9%,114%,52.2%,111%,97.7%
COc1ccc(-c2cnc(N)nc2-c2ccc(OC)cc2O)cc1,92.5%,99.8%,90.4%,110%,89.8%,57.8%,79.6%,93.1%,90%,113%,99.2%,80.4%,126%,99.4%,107%,101%,88.1%,112%,109%
O=S(=O)(NCCCNc1nccc(-c2c(-c3ccc(F)c(O)c3)nc3sccn23)n1)c1ccc(F)cc1,2.45% (active),11%,5.97% (active),19.9%,6.31% (active),6.16% (active),-9.08% (active),10.2%,14.1%,11.5%,11.5%,3.41% (active),-14.7% (active),-23.1% (active),9.56% (active),-12.1% (active),18.5%,-10% (active),6.75% (active)
COc1ccc(C(O)c2cc3c(N)c(C(=O)Nc4cccc(Br)c4C)sc3nc2C)cc1 (centres undefined),32.1%,56.9%,46.1%,36.5%,-2.32% (active),61.5%,-32.7% (active),20.5%,37.6%,-7.14% (active),9.81% (active),5.92% (active),47.3%,5.97% (active),30.1%,18.5%,-3.14% (active),47.8%,18.9%
CC1=NNC(=O)C1CCC(=O)N/N=C(\C)c1ccc2ccccc2c1 (centres undefined),104%,99.6%,122%,115%,108%,94.4%,96.1%,95.3%,103%,167%,102%,97.6%,120%,111%,98.9%,323%,94.8%,99.9%,113%
CCN(CC)CCOC(COc1cc(C)cc(C)c1)COc1cc(C)cc(C)c1,37.9%,54.4%,48.7%,54.3%,9.62% (active),22.7%,35.4%,47.8%,44.9%,-15.8% (active),48.1%,2.57% (active),13.6%,23.8%,56.6%,48.9%,61.9%,65.1%,7.46% (active)
CNC(=O)c1c(NC(=O)c2ccc(C(C)C)cc2)sc2c(CN(C)C)c(O)ccc12,101%,95.2%,94.2%,98.9%,38.7%,64.7%,77.8%,115%,83.9%,97.6%,97.4%,-7.46% (active),88.5%,95%,90.8%,97.7%,97.3%,110%,86.8%
